Screening data as filed in PubChem BioAssay.
Sampled rows, rich in hits. Any-hit rate of the full collection: about 10%.
Luciferase inh = blocks purified firefly luciferase enzyme activity | P08659 | AID 1347043 | Potency, µM (top dose mostly 115 µM), actives largely listed as inhibitors | 76,000 compounds, 2.5% hits | purified P. pyralis luciferase, luminescence, biochemical; also: nearly all actives have a fitted effect of over 65% in size
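Cell-free enzyme assay, 10nM P. pyralis luciferase, luciferin and ATP each at 10uM. Inhibition profiled over a 6-point titration, read as luminescence.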
NPR1 antag = antagonists of human natriuretic peptide receptor Npr1. AID 1347048. HEK293 hNpr1 GloSensor cGMP, ANP-stimulated luminescence. 76,000 compounds, 1.6% hits. P16066. Potency, µM (doses to about 46.3 µM), for the others: top-dose activity change, negative = inhibition, usual class: inhibitors; calls by dose curve; also: nearly all actives have a fitted effect of over 60% in size
Target sequence (P16066 whole entry, looked up): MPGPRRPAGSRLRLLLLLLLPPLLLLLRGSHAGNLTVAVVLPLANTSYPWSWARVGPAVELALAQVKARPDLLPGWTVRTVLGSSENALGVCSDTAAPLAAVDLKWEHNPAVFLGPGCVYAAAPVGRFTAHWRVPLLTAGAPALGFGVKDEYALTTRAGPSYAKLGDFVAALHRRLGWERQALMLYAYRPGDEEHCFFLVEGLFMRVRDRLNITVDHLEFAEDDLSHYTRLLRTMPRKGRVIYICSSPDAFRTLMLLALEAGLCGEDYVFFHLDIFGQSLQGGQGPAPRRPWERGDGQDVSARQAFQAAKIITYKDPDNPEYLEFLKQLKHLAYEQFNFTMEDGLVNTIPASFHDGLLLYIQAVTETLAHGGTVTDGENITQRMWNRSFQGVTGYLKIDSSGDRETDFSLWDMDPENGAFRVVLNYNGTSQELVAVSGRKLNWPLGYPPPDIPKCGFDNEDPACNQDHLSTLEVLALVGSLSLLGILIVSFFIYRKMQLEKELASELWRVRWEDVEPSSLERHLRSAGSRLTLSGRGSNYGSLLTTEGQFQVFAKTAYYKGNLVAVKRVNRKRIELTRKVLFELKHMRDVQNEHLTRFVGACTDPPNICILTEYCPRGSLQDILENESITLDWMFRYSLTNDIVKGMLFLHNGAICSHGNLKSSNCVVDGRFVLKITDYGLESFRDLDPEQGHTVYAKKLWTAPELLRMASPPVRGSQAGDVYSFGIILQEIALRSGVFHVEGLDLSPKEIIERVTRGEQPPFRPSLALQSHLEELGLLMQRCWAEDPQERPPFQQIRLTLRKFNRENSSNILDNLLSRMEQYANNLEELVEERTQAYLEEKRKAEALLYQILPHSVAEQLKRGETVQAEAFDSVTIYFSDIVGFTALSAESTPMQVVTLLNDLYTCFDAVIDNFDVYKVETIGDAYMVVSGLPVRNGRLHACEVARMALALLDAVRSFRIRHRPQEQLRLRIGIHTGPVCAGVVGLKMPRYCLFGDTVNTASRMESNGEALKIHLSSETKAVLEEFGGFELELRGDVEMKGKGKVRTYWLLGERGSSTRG
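Compound pre-incubated 30 min at room temperature on GloSensor-loaded HEK293 cells stably carrying hNpr1 and the pGS-40F cGMP biosensor. Stimulation uses hNppA at 0.1 nM final; luminescence is taken at baseline and 20 min post-agonist.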
GPT2 inhibitor = blocks human glutamate pyruvate transaminase 2 | Recombinant GPT2, coupled pyruvate oxidase/HRP Amplex Red fluorescence | Potency, µM (titrated, usually from 57.7 µM), inactives show top-dose activity change, negative = inhibition, hits mostly inhibitors | 100,000 compounds, 0.25% hits; also: nearly all actives have a fitted effect of over 60% in size
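GPT2 10ng/uL, a-KG 250uM, L-Ala 2mM, HEPES pH7.5 + 0.0001% Tween; 30 min RT. Then Amplex mix (PO/HRP/ThPP), 30 min RT dark, fluorescence. AOA 50uM used as positive control.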
3T3 cytotox = kills NIH 3T3 cells | Potency, µM (series often up to 96.7 µM), for the others: top-dose activity change, negative = cytotoxicity, most hits filed as inhibitors | 94,000 compounds, 4.3% hits | NIH 3T3 viability, CellTiter-Glo ATP luminescence, 48-72 h; also: nearly all actives have a fitted effect of over 55% in size
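ATP-dependent luminescence (CellTiter-Glo) served as the viability signal for NIH 3T3 cells treated with compound for 48 or 72 hr at 37 °C.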
HEK293 tox = HEK 293 cell cytotoxicity. HEK 293 viability, ATP luminescence (CellTiter-Glo), 48-72 h. Potency, µM (top dose mostly 115 µM), for inactives: top-dose activity change, negative = cytotoxicity, hits mostly inhibitors. 94,000 compounds, 6.6% hits; also: nearly all actives have a fitted effect of over 60% in size
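Pintool-delivered compounds were incubated with HEK 293 cells (250 cells/well) at 37 degree Celsius for 48 or 72 hr. ATP-dependent luminescence (CellTiter-Glo) then reported remaining viable cells.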
* hit, by the source's call; [ ] = another dose, or the depositor's remark. Unless noted, calls follow the shape of the dose curve; as a rule, active = well fitted curve in the direction sought with a large enough effect; inconclusive = small, poorly fitted or top-dose-only effect, or another doubt; inactive = no such curve, though single readings can be large; an effect the other way counts as inactive or inconclusive. % is scaled to controls: 0 for no effect and ±100 for the full control effect; potency is read from the fitted curve at half-maximal effect.

CCOC(=O)[C@H]1CN(C(=O)CCc2ccccc2)[C@]2(C)C(=O)N(CC3CC3)c3ccccc3[C@H]12 was read as GPT2 inhibitor -6%[27.3 µM], 3T3 cytotox inconclusive and HEK293 tox inconclusive.
COc1ccccc1-c1cc([C@H]2CN3CC[C@H]2C[C@@H]3COC(=O)NC(C)C)nc(C)n1 was read as Luciferase inh inactive, NPR1 antag -4%[70.6 µM], GPT2 inhibitor 2%[88.5 µM], 3T3 cytotox 45µM* and HEK293 tox inconclusive.
`c1cc(CN2C[C@H](c3ccc4c(c3)OCO4)[C@@H]3[C@H]2C2CCN3CC2)ccn1` gave Luciferase inh inactive, NPR1 antag 0%, GPT2 inhibitor -3%, 3T3 cytotox -25% and HEK293 tox 1%.
Cc1ccc(S(=O)(=O)NC[C@H]2C[C@@H]3CCN2C[C@@H]3CN2CCCCC2)cc1 was read as Luciferase inh inactive, NPR1 antag 4%[70.6 µM], GPT2 inhibitor 2%[88.5 µM], 3T3 cytotox -23%[174 µM] and HEK293 tox inconclusive.
For COc1ccc(S(=O)(=O)NC[C@H]2C[C@@H]3CCN2C[C@@H]3CN2CCc3ccccc32)cc1 the results were Luciferase inh inactive, NPR1 antag 2%[70.6 µM], GPT2 inhibitor -18%[88.5 µM], 3T3 cytotox 40µM* and HEK293 tox 28µM*.
`Cc1nc(-c2cccs2)cc([C@H]2CN3CC[C@H]2C[C@@H]3CNC(=O)C2CCC2)n1` gave Luciferase inh inactive, NPR1 antag -10%[70.6 µM], GPT2 inhibitor 1%[88.5 µM], 3T3 cytotox inconclusive and HEK293 tox inconclusive.
`COc1cc2c(cc1CCc1ccccc1)N(C(=O)C1CCC(C)CC1)CC21CCN(C(C)=O)CC1` (configuration not stated) gave Luciferase inh inactive, NPR1 antag inconclusive, GPT2 inhibitor -18%, 3T3 cytotox 32µM* and HEK293 tox 40µM*.
CC(C)NC(=O)NC[C@H]1C[C@@H]2CCN1C[C@@H]2c1cc(-c2cccs2)nn1C was read as Luciferase inh inactive, NPR1 antag 1%[70.6 µM], GPT2 inhibitor -4%[88.5 µM], 3T3 cytotox -27%[174 µM] and HEK293 tox -15%[172 µM].
O=S(=O)(NC[C@H]1C[C@@H]2CCN1C[C@@H]2CN1CCc2ccccc2C1)c1ccc(Cl)cc1 was read as Luciferase inh inactive, NPR1 antag 4%, GPT2 inhibitor 1%, 3T3 cytotox 22µM* and HEK293 tox 22µM*.
COc1ccc(-c2cc([C@H]3CN4CC[C@H]3C[C@@H]4CNC(=O)Nc3ccccc3)n(C)n2)cc1 was read as Luciferase inh inactive, NPR1 antag 2%, GPT2 inhibitor inactive, 3T3 cytotox 79µM* and HEK293 tox inconclusive.
Screening O=c1ccc(-c2ccccc2)c2n1C[C@H]1C[C@@H]2CN(S(=O)(=O)c2cccs2)C1 returned Luciferase inh inactive, NPR1 antag 3%[70.6 µM], GPT2 inhibitor -3%[88.5 µM], 3T3 cytotox inconclusive and HEK293 tox -25%[172 µM].
Screening COc1cc2c(cc1CCc1ccccc1)N(C(=O)c1c[nH]c3ccccc13)CC21CCN(C(C)=O)CC1 returned Luciferase inh inactive, NPR1 antag -19%, GPT2 inhibitor -12%, 3T3 cytotox 22µM* and HEK293 tox 25µM*.
`O=C1CO[C@H]2CN(Cc3ccccn3)C[C@H]2N1` gave Luciferase inh inactive, NPR1 antag -9%[70.6 µM], GPT2 inhibitor 3%[88.5 µM], 3T3 cytotox -24%[230 µM] and HEK293 tox -7%[230 µM].
`Cn1nc(-c2ccc3ccccc3c2)cc1[C@H]1CN2CC[C@H]1C[C@@H]2CNC(=O)Nc1cccc(C#N)c1` gave Luciferase inh inactive, NPR1 antag 4%, GPT2 inhibitor inactive, 3T3 cytotox 45µM* and HEK293 tox inconclusive.
For COc1cccc(CC(=O)N2[C@H]3CC[C@@H]2c2cnc(-c4ccc(F)cc4)nc2C3)c1 the results were Luciferase inh inactive, NPR1 antag 5%, GPT2 inhibitor -34%, 3T3 cytotox inconclusive and HEK293 tox 32µM*.
Screening CCNC(=O)NC[C@H]1C[C@@H]2CCN1C[C@@H]2c1cc(-c2ccc3ccccc3c2)nn1C returned Luciferase inh inactive, NPR1 antag 2%[70.6 µM], GPT2 inhibitor inactive, 3T3 cytotox 32µM* and HEK293 tox 40µM*.
`COc1ccc(NC(=O)NC[C@H]2C[C@@H]3CCN2C[C@@H]3c2cc(-c3cccs3)nn2C)cc1` gave Luciferase inh inactive, NPR1 antag 3%, GPT2 inhibitor 0%, 3T3 cytotox inconclusive and HEK293 tox inconclusive.
For Cn1nc(-c2cccs2)cc1[C@H]1CN2CC[C@H]1C[C@@H]2COC(=O)Nc1ccccc1 the results were Luciferase inh inactive, NPR1 antag -16%[70.6 µM], GPT2 inhibitor inactive, 3T3 cytotox 35µM* and HEK293 tox 45µM*.
For COc1ccccc1-c1cc([C@H]2CN3CC[C@H]2C[C@@H]3COC(=O)Nc2ccc(C(C)(C)C)cc2)n(C)n1 the results were Luciferase inh inactive, NPR1 antag -2%, GPT2 inhibitor -2%, 3T3 cytotox 22µM* and HEK293 tox 25µM*.
Screening OC[C@@H]1[C@H]2CN(Cc3ccoc3)CCN2C[C@H]1c1ccccc1 returned 3T3 cytotox -10% and HEK293 tox inconclusive.
`C=C(CO)[C@@]12O[C@@H]1[C@@]1(C)C(=CC2=O)CC[C@@H](O)[C@@H]1C` gave GPT2 inhibitor 2%.
For Cc1nn(C)c2ncnc(NCCc3c[nH]c(=O)[nH]c3=O)c12 the results were Luciferase inh inactive, NPR1 antag -1%, GPT2 inhibitor -2%, 3T3 cytotox 0% and HEK293 tox -5%.
For O=C(O)c1cccc(C(=O)N2C[C@@H]3C[C@H](C2)c2ccc(NC(=O)C4CC4)c(=O)n2C3)c1 the results were Luciferase inh inactive, NPR1 antag -2%[70.6 µM], GPT2 inhibitor inactive, 3T3 cytotox inconclusive and HEK293 tox inconclusive.
COc1ccc(CNC[C@H]2C[C@@H]3CCN2C[C@@H]3c2cc(-c3ccc(F)cc3)nn2C)cc1 was read as Luciferase inh inactive, NPR1 antag 1%[70.6 µM], GPT2 inhibitor -10%[88.5 µM], 3T3 cytotox 89µM* and HEK293 tox 45µM*.
Screening COCCNC(=O)[C@H]1CN2CCC1C[C@@H]2Cn1cc(-c2ccc(OC)cc2)nn1 (some centres not stated) returned Luciferase inh inactive, NPR1 antag -2%[70.6 µM], GPT2 inhibitor inactive, 3T3 cytotox -33%[174 µM] and HEK293 tox -10%[172 µM].
`FC(F)(F)CN1C2CCC1CN(c1cncc(Br)c1)C2` gave GPT2 inhibitor 2%, 3T3 cytotox -11% and HEK293 tox -3%.
